High-throughput results as filed in PubChem.
In the library only some 2.3% were active in any assay of this set; here they are far more common.
CHRM1 agonist: agonists of human M1 muscarinic receptor; activation, % at 3 µM; CHO-K1 hM1, Fluo-8 calcium fluorescence, agonist mode; 0% DMSO, 100% acetylcholine EC100; 360,000 compounds, 0.33% hits; P11229;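 active = activation above the run's mean compound activation plus 3 SD, cut at about 16% in these data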;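 note: peak over basal fluorescence ratio within a 140 s kinetic read after compound addition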
Target sequence (P11229 whole entry, looked up): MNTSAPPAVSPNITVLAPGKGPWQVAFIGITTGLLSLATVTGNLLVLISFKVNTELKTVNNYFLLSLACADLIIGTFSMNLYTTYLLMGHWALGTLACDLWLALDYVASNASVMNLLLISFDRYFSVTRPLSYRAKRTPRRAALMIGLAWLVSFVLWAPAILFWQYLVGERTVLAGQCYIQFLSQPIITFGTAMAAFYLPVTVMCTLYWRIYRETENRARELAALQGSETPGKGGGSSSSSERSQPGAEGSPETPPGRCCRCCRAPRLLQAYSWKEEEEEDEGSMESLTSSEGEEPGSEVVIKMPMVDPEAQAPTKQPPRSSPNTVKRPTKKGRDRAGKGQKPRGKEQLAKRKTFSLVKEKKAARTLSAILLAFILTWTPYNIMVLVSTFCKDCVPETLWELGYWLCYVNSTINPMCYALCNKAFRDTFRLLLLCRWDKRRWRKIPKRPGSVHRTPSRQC
M1 PAM: potentiates human M1 receptor response to acetylcholine | AID 588819 | activation, % at 3 µM | 360,000 compounds, 0.088% hits | P11229 | CHO-K1 hM1, Fluo-8 calcium fluorescence, ACh EC20; 0% = ACh EC20, 100% = maximal ACh; in the data active = activation above about 19%, passing the limit was not always enough
CHO-K1 Ca antag: nonselective inhibitor or artifact in parental CHO-K1 cells. ATP-induced calcium, Fluo-8 fluorescence. inhibition, % at 3 µM. 360,000 compounds, 0.6% hits. AID 602250;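 active = inhibition above a per-plate cutoff, the plate's mean sample inhibition plus 3 SD, cut at about 24% in these data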;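 note: 0% = DMSO plus EC80 ATP and 100% = DMSO alone without ATP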
M1 antag: antagonists of human M1 muscarinic receptor; P11229; CHO-K1 hM1, Fluo-8 calcium fluorescence, ACh EC80 antagonist; inhibition, % at 3 µM; 360,000 compounds, 1.3% hits; AID 588852;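 active = percent inhibition above its own plate's cutoff, namely the mean of that plate's compound wells plus 3 SD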;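 note: peak over basal fluorescence ratio during 140 s after agonist addition; 0% = ACh EC80 plus DMSO and 100% = DMSO alone without agonist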
M1 PAM parental: nonselective activator or artifact in parental CHO-K1 calcium assay | 360,000 compounds, 0.02% hits | ATP EC20, Fluo-8 calcium fluorescence; 0% at ATP EC20, 100% at ATP max | activation, % at 3 µM;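 active = activation above the run cutoff, the mean activation of all test compounds plus 3 SD, cut at about 40% in these data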;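 note: peak over basal fluorescence ratio in a 140 s read after ATP addition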
M1 ag parental: counter-screen for M1 agonists: effect in parental CHO-K1 cells. Fluo-8 calcium fluorescence; scaled to maximal ATP response, vehicle zero. activation, % at 3 µM. 360,000 compounds, 0.48% hits. AID 602248; in the data active = activation above about 15%;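 note: untransfected CHO-K1 host cells lacking M1 receptor as counterscreen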
Active calls of the source: *.

SMILES	CHRM1 agonist	M1 PAM	CHO-K1 Ca antag	M1 antag	M1 PAM parental	M1 ag parental
COc1ccc(/C(C)=N/N2CCCCC2)c(O)c1	18.1*	4.2	-18.0	1.4	6.0	1.3
CCN=C(NCC)SC1CC(=O)N(c2ccccc2)C1=O (stereo not given)	3.5	-17.1	19.6	25.1*	-2.1	5.9
Cc1onc(-c2ccccc2)c1C(=O)NC(=S)NNC(=O)c1ccccc1O	74.2*	-20.7	13.2	15.8	-13.0	77.0*
O=C(O)c1cccc(-n2sc3ccccc3c2=O)c1	-2.6	10.0	-11.2	-1.8	23.4	1.4
CCN1CCN(CCCNC(=O)c2ccc3c(c2)NC(=O)c2ccccc2S3)CC1	-13.9	-19.0	-8.1	15.1	13.8	0.7
O=C(Nc1ccccc1N1CCOCC1)c1ccccc1NS(=O)(=O)c1ccc(F)cc1	-0.5	-4.6	2.6	8.3	11.4	2.4
COc1ccc(OC)c(NC(=O)C2(C)CCN2CCOc2ccccc2)c1 (stereo not given)	-3.4	-6.2	-20.2	0.1	5.2	3.2
CC(=O)c1cccc(NC(=O)COC(=O)[C@@H](NC(=O)OCc2ccccc2)C(C)C)c1	1.8	-16.8	18.4	15.7	3.6	7.1
CCOc1ccccc1N1CCN(C(=O)c2cc(-c3cc(OC)ccc3OC)nc3ccccc23)CC1	-1.4	-9.8	6.1	32.7*	6.7	5.4
Cc1ccc2c(c1)N(C(=O)CCC(=O)NCCCN1CCN(C)CC1)CC(C)O2 (stereo not given)	-8.0	1.9	-4.0	0.8	5.8	0.3
O=C(NCCc1ccccc1)/C(=C\c1ccc([N+](=O)[O-])cc1)NC(=O)c1ccco1	-2.7	2.4	-6.4	6.4	-9.2	2.6
CN1CCC(OC2c3ccccc3CCc3ccccc32)CC1	-6.0	-29.7	-10.5	99.3*	11.8	2.8
CCCCNc1c(-c2ccc(OC)c(Sc3ccc(OC)cc3)c2)nc2ccccn12	-4.1	-20.4	-8.4	50.2*	2.4	6.7
Cc1cccc(C)c1OC(=O)CN1C(=O)c2ccccc2C1=O	0.2	9.2	-10.5	-16.1	-4.5	0.6
CNC(=S)N1CCN(c2ccc(Cl)c(Cl)c2)CC1	-1.4	-10.6	3.6	20.7	-1.1	16.9*
COC(=O)c1cc2c(ccn2-c2ccc(F)cc2)n1Cc1ccc(OC(C)=O)cc1	-1.0	7.3	-7.2	-7.1	28.6	20.9*
C[C@H](NC(=O)c1ccc(C(C)(C)C)cc1)C(=O)N1CCN(C/C=C/c2ccccc2)CC1	38.4*	-15.9	-21.8	46.3*	15.5	4.8
O=C(c1ccc(Br)o1)N1CCN(c2ccc(F)cc2)CC1	-3.7	0.1	-0.7	-3.7	-0.1	-0.1
CCCNc1c(NS(=O)(=O)c2ccc(Cl)s2)c(=O)oc2ccccc12	-2.3	-1.3	29.4*	1.9	-11.5	0.1
N#CC1=C(N)OC2=C(C(=O)CCC2)C1c1cc2c(cc1Cl)OCO2 (stereo not given)	-7.4	7.3	23.7*	-7.5	-24.1	0.3
COc1ccc(/C=C/c2cc(C(=O)O)c3ccccc3n2)cc1	8.0	0.2	1.8	4.5	4.8	21.3*
Cc1c(C(=O)NC2CCC(C)CC2)oc2ccccc12 (stereo not given)	-1.6	4.5	-9.4	-10.3	25.7	3.6
Cc1noc(C)c1NC(=O)Nc1cccc2c1O[C@H](CN(C)C(=O)NC(C)C)[C@@H](C)CN([C@H](C)CO)C2=O	-1.0	0.2	-4.1	2.7	-5.8	-0.1
CCOC(=O)N1CCC(N2CCCC(C(=O)c3cc(C)c(OC)c(C)c3)C2)CC1 (stereo not given)	-10.7	-27.2	-5.2	78.3*	5.7	0.4
CC(=O)Oc1ccccc1/C=C/c1ccc2ccccc2[n+]1C	-8.2	-29.0	9.2	54.1*	-20.8	0.2
SMILES	CHRM1 agonist	M1 PAM	CHO-K1 Ca antag	M1 antag	M1 PAM parental	M1 ag parental
CN(C(=O)Nc1ccccc1)C1CCCc2ccccc21 (stereo not given)	0.5	1.5	-18.3	-8.3	-18.3	16.1*
COC(=O)c1ccc(NC(=O)c2ccc3nccnc3c2)cc1	2.4	6.7	-11.1	-8.3	23.6	7.5
Cc1ccccc1-c1n[nH]nc1C1=CC(=O)CC(C)(C)C1	-3.8	13.1	-15.6	-21.5	30.6	1.0
C/C(=N\NC(=O)c1ccc(-n2cnnn2)cc1)c1ccc(Cl)cc1	-2.0	14.3	-7.3	-11.2	6.6	0.0
CCOC(=O)NC(=O)/C(C#N)=N/Nc1ccc(F)cc1	-0.2	-3.1	27.3*	-1.8	-6.0	1.0
CC1=CC(C)(C)N(C(=O)c2ccc(F)cc2)c2cc3c(cc21)OCO3	17.6*	8.3	-5.1	10.2	28.1	4.9
O=C(Nc1ccccc1-c1ccccc1)NC1CC2CCCC(C1)N2Cc1ccc(F)cc1 (stereo not given)	-14.5	-34.7	-0.3	97.5*	6.2	-0.5
CN(C)c1cc[n+](Cc2c(Cl)cccc2Cl)cc1	-4.9	-20.9	-8.9	79.8*	19.0	0.1
CS(=O)(=O)Nc1ccc(C2=NN(C(=O)c3ccco3)C(c3cccc(F)c3)C2)cc1 (stereo not given)	-2.4	12.2	5.7	-0.8	22.6	15.8*
CC(C)N1CCc2c(sc(NC(=S)NC(=O)c3ccccc3)c2C#N)C1	-7.8	9.0	-4.8	-11.7	17.2	3.0
Cc1cc([N+](=O)[O-])nn1Cc1ccc(C(=O)N/N=C/c2ccc(O)cc2O)cc1	-2.2	3.0	-8.0	-6.6	22.2	0.7
CCc1nc(N)nc(N)c1-c1ccc(N(C)Cc2ccccc2)c([N+](=O)[O-])c1	6.2	-29.6	-10.6	94.8*	6.5	9.0
O=[N+]([O-])c1cnn(-c2nc(-c3cccs3)cc(C(F)(F)F)n2)c1	-2.7	4.4	-11.2	-4.3	-1.5	1.0
Cc1nc2c(OCc3ccc(C(F)(F)F)cc3)cccn2c1N(C)C(=O)CCC1CCCC1	-8.0	-26.3	0.0	27.7	-5.5	1.0
CCC(NC(=S)NCc1ccc(F)cc1)c1ccc(C(C)C)cc1 (stereo not given)	1.6	-22.6	-0.3	96.7*	-3.7	8.2
CCOc1ccc(NS(=O)(=O)c2ccc(NC(=S)NC(=O)CC(C)C)cc2)cc1	17.4*	9.0	8.2	20.8	19.2	10.6
CC(=O)Nc1cccc(-c2ccnc3c2CC(C)(C(=O)Nc2cccc(C(C)=O)c2)O3)c1 (stereo not given)	-0.9	-4.9	-5.3	3.8	12.9	4.9
Cc1c(C)n(CCO)c2ncnc(Nc3ccc(F)cc3)c12	-3.1	3.5	-9.2	43.5*	8.8	1.5
CC1CN(C(=O)c2cccc(S(=O)(=O)N3CCN(c4ccccc4)CC3)c2)CC(C)O1 (stereo not given)	-1.2	0.5	-2.4	5.8	17.6	3.3
C/C(=N\O)c1sc(-c2ccccc2)nc1C	-9.4	3.1	5.4	2.7	2.3	19.9*
